MRP reversal – MRP-mediated drug resistance reversal; H69AR cells + 2 uM doxorubicin, CellTiter-Glo, 72 h; AID 602; actives 0.04% (n = 85,000); differential viability (reversal), % at 10 µM;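 active = viability drop by adding the cancer drug above about 55%, with treated viability meeting a 40% cutoff, limit read from the data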;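 also: viability without doxorubicin minus viability with 2 µM doxorubicin for each compound; larger differential means the compound sensitizes cells more to doxorubicin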
MRP1 act – MRP-1 activation | viability increase, % at 10 µM | AID 799 | actives 0.61% (n = 140,000) | H69AR cells + doxorubicin, viability rescue, CellTiter-Glo;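 active = viability gain under doxorubicin at or above a set limit, the compound median plus 3 SD, cut at about 4.7% in these data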;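 also: MRP-1 overexpressing cells given doxorubicin 25 µM after compound pretreatment; 18-22 h compound pretreatment then 72 h with doxorubicin before readout; 0% = doxorubicin-only wells and 100% = vehicle-treated cells without doxorubicin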
Phagocytosis inh – blocks phagocytosis by macrophages; J774A.1 macrophage IgG-bead phagocytosis, imaging; inhibition, % at 5 µM; actives 0.07% (n = 110,000); AID 1029;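 active = inhibition above the mean of the plate negative controls plus 5 SD, cut at about 13% in these data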;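 also: phagocytic index as fraction of beads internalized from green versus red external bead signal; plate controls were DMSO negative control for no effect and cytochalasin-D positive control for full effect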
The depositor's hits bear a star; . = no result shown; [ ] = another dose, or the depositor's remark. The list is not random: actives were taken first. Their share in the collection is about 0.69%.

SMILES	MRP reversal	MRP1 act	Phagocytosis inh
Cn1c2c(c(=O)c3ccccc31)CCC(C)(C)O2	.	-1	-4
CC(/C=N/N1CCN(c2ccccn2)CC1)=C\c1ccccc1	.	5.0*	1
CC1(C)O[C@@H]2C[C@H]3[C@@H]4C[C@H](F)C5=CC(=O)C=C[C@]5(C)[C@@]4(F)[C@@H](O)C[C@]3(C)[C@]2(C(=O)CO)O1	4	4	.
O=C1CC(c2nc3ccccc3[nH]2)CN1c1ccccc1F (configuration not stated)	24	0	-2
Cc1ccc(NC(=O)CCCN2C(=O)/C(=C/C=C/c3ccccc3)SC2=S)cc1	.	-4	-10
COc1cccc(Nc2nc3ccccc3nc2-n2nc(C)cc2C)c1	-2	5.6*	0
Cc1ccc(NC(=O)CSc2ncnc3ccccc23)cc1S(=O)(=O)N1CCCCCC1	.	-3	-9
CCC(C)c1ccccc1NC(=O)CN1CCN(C/C=C/c2ccccc2)CC1 (configuration not stated)	.	-5	-3
COc1ccc(OC)c(NC(=O)CSc2nnc(CNC(=O)COc3ccc(Cl)cc3)o2)c1	13	5.6*	3
Cc1cc(C(=O)Nc2nnc(C(F)(F)F)s2)no1	3	5.5*	3
CCNc1sc(C(=O)c2cccs2)c(N)c1-c1nc2ccccc2s1	36	9.0*	0
Cc1ccc(-n2nc(C(=O)N/N=C/c3cccc(C(F)(F)F)c3)c3ccccc3c2=O)cc1C	.	-2	0
CSc1ncccc1C(=O)Nc1nc2ccc(Oc3ccccc3)cc2s1	.	4.8*	0
Cc1ccc(OCCOc2ccc(Cl)cc2Cl)c([N+](=O)[O-])n1	.	2	-8
N#CCSc1nc2ccc(N3CCCCC3)cc2c(=O)n1Cc1ccccc1	-1	4.8*	2
COc1ccc(NC(=O)CSc2nc(O)cc(=O)n2-c2ccccc2OC)cc1	-1	1	-1
[N-]=[N+]=CC(=O)CC(c1ccccc1)N1C(=O)c2ccccc2C1=O (configuration not stated)	-13	1	2
COc1ccc(C(=O)Nc2ccc(Cl)c(S(=O)(=O)Nc3ccccc3OC)c2)cc1	.	9.2*	0
O=C(CSc1nnc(COc2cccc3cccnc23)o1)N1CCN(C(=O)c2ccco2)CC1	3	-1	.
COc1ccc(CC(=O)Nc2nc(-c3cccc([N+](=O)[O-])c3)cs2)cc1	.	2	-6
Cc1ccc(S(=O)(=O)NC(=O)c2cc(C)n(-c3cc(S(=O)(=O)N4CCOCC4)ccc3N3CCCC3)c2C)cc1	.	5.0*	0
N#Cc1c(-c2ccccc2)[nH]c(=S)[nH]c1=O	23	4.7*	1
CCN(CC(=O)NC(C)(C)C)C(=O)CCl	.	-6	.
CCCc1nc2ccccc2c(C(=O)OC(C)C(=O)NCc2ccc3c(c2)OCO3)c1CC (configuration not stated)	.	-1	-6
Cc1ccc(N2C(=O)C3C(C2=O)N2C(c4cccs4)C4C(=O)N(c5ccc(C)cc5)C(=O)C4N2C3c2cccs2)cc1 (configuration not stated)	.	0	.
SMILES	MRP reversal	MRP1 act	Phagocytosis inh
CCOC(=O)c1sc(-c2ccc(OC)cc2)cc1NC(C)=O	.	3	5
CCOC(=O)c1cc(C(=O)OCC)c2ccccn2c1=O	.	-2	-1
CCc1cccc(C)c1NC(=S)NCc1ccc2[nH]c(C)cc2c1	.	-3	.
Cn1c(SCC(=O)Nc2cccc3ccccc23)nc(O)cc1=O	.	-1	0
Cc1cc(C(=O)Cn2nc(C(=O)O)c3ccccc3c2=O)c(C)n1-c1ccc(F)cc1	.	-2	-2
O=C(Nc1cccc([N+](=O)[O-])c1)c1cnccn1	.	-2	-5
CCCn1c(C)cc(/C=C(\C#N)C(=O)OCC(=O)NC(=O)NCC)c1C	14	-3	0
CCN(CC)S(=O)(=O)c1cccc(NC(=O)c2ccc(-n3nc(C)cc3C)cc2)c1	.	1	-13
Nc1nc(Cl)cc(N2CCC(c3cc(-c4ccc(Cl)cc4Cl)n[nH]3)CC2)n1	.	-1	.
CCOC(=O)CN(C(=O)CSc1nnc(COc2ccc(OC)cc2)n1C)c1ccccc1	-12	5.6*	-4
CCOc1ccc(NC(=O)Nc2cc(-c3ccccc3)sc2C(=O)OC)cc1	.	6.1*	.
COc1ccc(-c2cc(C(=O)Nc3c(C)nn(Cc4ccccc4Cl)c3C)no2)cc1OC	-8	-3	4
COc1ccc(/C=N/Nc2cc(OC)ncn2)cc1	.	5.4*	-8
NS(=O)(=O)c1ccc(N=Nc2c(-c3ccccc3)[nH]n(-c3nc(-c4ccccc4)cs3)c2=O)cc1	.	5.3*	-12
COc1ccc(OC)c(C(=O)CSc2nnc(-c3ccc(OC)c(OC)c3)o2)c1	9	0	2
Cc1cccc(N2C(=O)CC(NNc3nc4ccccc4s3)C2=O)c1 (configuration not stated)	.	4.7*	1
CCOc1ccc(N2C(=O)CC(N3CCC(O)(c4ccc(Br)cc4)CC3)C2=O)cc1 (configuration not stated)	-2	0	0
COc1ccccc1NC(=O)c1sc2nc(-c3ccco3)ccc2c1N	-13	8.3*	0
O=C(CSCc1ccc(Cl)cc1)N/N=C/c1ccccc1	.	4.8*	-2
CCOC(=O)c1nnc(-c2ccc(C)cc2)nc1Oc1ccc(Cl)cc1Cl	.	5.0*	.
Cc1cc(C)n(-c2ccc(C(=O)Nc3cccc(S(=O)(=O)N(C)C)c3)cc2)n1	.	5.8*	-16
Cc1ccc(NC(=O)CSc2nc(O)cc(=O)n2C)cc1	-9	8.5*	.
Cc1cc(C)nc(N2CCCC(C(=O)Nc3cc(F)ccc3C)C2)n1 (configuration not stated)	10	-1	0
O=C(Nc1cc(S(=O)(=O)N2CCOCC2)ccc1Cl)C(=O)c1c(-c2ccccc2)cc2ccccn12	3	0	.
CCC(Oc1ccccc1)C(=O)Nc1nnc(C)s1 (configuration not stated)	10	4	7
SMILES	MRP reversal	MRP1 act	Phagocytosis inh
C/C(=N\Nc1cc(Cl)nc(C)n1)c1ccccc1	.	0	.
Cc1cc(=O)oc2cc(OCC(=O)Nc3cccc(S(=O)(=O)N(C)C)c3)ccc12	.	-2	-5
O=C(CCN1C(=O)c2ccccc2C1=O)C1=NN[C@@H]2C(=O)N(c3cccc(Cl)c3)C(=O)[C@H]12	.	-1	.
CCC(=O)/C=C1/Sc2ccc(OC)cc2N1CC	1	-2	.
Cc1ccc(-c2cc(-c3ccccc3)no2)c(O)c1	.	5.3*	0
CCOC(=O)c1sc(Nc2nc3cc4c(cc3s2)OCO4)cc1C	.	4.7*	.
Cc1csc(NC(=O)CCc2c(C)nc3cc(-c4ccc(Cl)cc4)nn3c2C)n1	.	0	.
O=C1CC(N2CCN(c3nc4ccccc4s3)CC2)C(=O)N1c1ccc(F)cc1 (configuration not stated)	-1	4.9*	0
COC(=O)c1c(NC(=O)c2c(-c3ccccc3Cl)noc2C)sc2c1CCC2	11	-1	0
Cc1nc2c(ccc3nc(NC(=O)C(c4ccccc4)c4ccccc4)sc32)s1	.	15*	.
CC(=O)OCC(=O)[C@@]12OC3(CCCC3)O[C@@H]1C[C@H]1[C@@H]3CCC4=CC(=O)C=C[C@]4(C)[C@@]3(F)[C@@H](O)C[C@@]12C	3	-1	.
CCCc1cc(=O)[nH]c(SCC(=O)Nc2ccccc2C#N)n1	-11	-3	-3
CC1=C(C(=O)Nc2ccccc2)C(c2ccc(C)o2)N2C(=O)CSC2=N1 (configuration not stated)	-3	11*	-1
Cc1ccc(S(=O)(=O)N2CCC(C(=O)N[C@@H](C)C(=O)Nc3ccc4c(c3)OCO4)CC2)cc1	1	6.2*	0

Screens from PubChem.
